Among the data in PubChem BioAssay (EPA / NIEHS) are outcome and AC50 values, retold here.

Calls of active or inactive are those of the source. The calls were made as follows: active = hit-call score of the fitted dose curve at least 0.9, where 1 is the maximum; inactive = score below 0.9.

The AC50 is the concentration at which the activity in the assay is half-maximal.

Test system in one assay: not listed separately
As to the kind of experiment: ATG_GLI_CIS: Attagene CIS-FACTORIAL HepG2 Assay for human Zinc Finger Protein GLI1 (AID 2282945). Conditions: HepG2, Attagene cis-factorial reporter mRNA, GLI element; actives raise or lower the signal. The procedure, abridged:
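Bidirectional curve fits relative to DMSO, using reporter mRNA levels from RT-PCR plus capillary electrophoresis. Cells were HepG2 transiently carrying cis-regulated reporter constructs, harvested 24 h after dosing.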
In the case of `CCCCCc1ccc(O)cc1`, the outcome was inactive.

Consider `NC(C(F)(F)F)C(F)(F)F`, for which the call was inactive.

With `Oc1cc2ccccc2cc1O`, the call was inactive.

As for `CS(=O)(=O)c1ccc([C@@H](CC2CCCC2)C(=O)Nc2cnccn2)cc1Cl`, the outcome was inactive.

Take `FC(F)(F)N1C(F)(F)C(F)(F)OC(F)(F)C1(F)F`: the compound was classed as inactive.

Regarding `O=C(C=C(O)C(F)(F)F)C(F)(F)F`, the compound was classed as inactive.

Turning to `C=COC(=O)C(C)(C)CCCCCC`, the compound was classed as inactive.

Regarding `O=C(c1cc(O)c(O)c(O)c1)c1ccc(O)c(O)c1O`, the outcome was inactive.

In the case of `CCCCCCCCCCCC(=O)NCCCN(C)C`, the compound was classed as inactive.

Turning to `FCOC(C(F)(F)F)C(F)(F)F`, the outcome was inactive.

With `CCCCCCc1ccc(N)cc1`, the compound was classed as inactive.

Consider `FC(F)(F)C(F)(F)C(F)(F)C(F)(F)I`, for which the compound was called inactive.

Regarding `COc1ccc(C#N)cc1`, the compound was classed as inactive.

In the case of `C=CC(=O)OCCC(F)(F)C(F)(F)C(F)(F)C(F)(F)C(F)(F)C(F)(F)F`, the outcome was inactive.

Regarding `O=C(F)C(F)(F)C(F)(F)C(F)(F)C(F)F`, the result was inactive.

Consider `CN(C)CCOC(c1ccccc1)c1ccccc1`, for which the call was inactive.

In the case of `Nc1ccn([C@@H]2O[C@H](CO)[C@@H](O)C2O)c(=O)n1` (some centres undefined), the outcome was inactive.

`NNC(=O)CCCCC(=O)NN`: the result was inactive.

`COC(O)c1ccccc1` (centres undefined): the compound was called inactive.

Take `CCCCCCCCCCCC[N+](C)(C)CCCCCCCCCCCC`: the outcome was inactive.

For `Cc1ccccc1OCC(=O)O`, the compound was called inactive.

Regarding `O=C(Nc1cccc([N+](=O)[O-])c1)c1cc2ccccc2cc1O`, the compound was classed as inactive.

Take `Brc1ccc(Oc2ccc(Br)cc2Br)cc1`: the compound was classed as inactive.

For the compound `O=S(=O)(c1ccc(OCc2ccccc2)cc1)c1ccccc1O`, the AC50 was 51.1 µM (active).

For the compound `O=C(F)C(F)(F)C(F)(F)C(F)(F)C(=O)F`, the compound was classed as inactive.

As for `NS(=O)(=O)O`, the outcome was inactive.

For `CCCCC=O`, the compound was classed as inactive.

Regarding `O=C(O)C(=O)O`, the call was inactive.

As to `CCOCCOCC`, the result was inactive.

As for `O=CC(F)(F)C(F)(F)C(F)(F)F`, the compound was classed as inactive.

As for `OCCN1CN(CCO)CN(CCO)C1`, the AC50 was 162 µM (active).

For `C=Cc1ccc(O)c(OC)c1`, the compound was classed as inactive.

As for `Cc1ccc(C(=O)c2ccccc2)cc1`, the outcome was inactive.

Consider `CCCC=O`, for which the compound was called inactive.

Turning to `O=S(=O)(O)c1ccc2cc(O)ccc2c1`, the outcome was inactive.

For `O=C1NS(=O)(=O)c2ccccc21`, the compound was called inactive.

Regarding `CC(C)(O)C(=O)c1ccccc1`, the call was inactive.

For the compound `CN(CCO)S(=O)(=O)C(F)(F)C(F)(F)C(F)(F)C(F)(F)C(F)(F)C(F)(F)C(F)(F)C(F)(F)F`, the result was inactive.

For a further assay, the target named is Bile acid receptor (Homo sapiens) (UniProt Q96RI1). Nature of the assay: ATG_IR1_CIS: Attagene CIS-FACTORIAL HepG2 Assay for human Nuclear Receptor Subfamily 1 Group H Member 4 (NR1H4), IR1 submotif (AID 2282946). As to conditions: IR1 reporter transcription, actives raise or lower the signal. The essentials: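 Cells (human HepG2) carry transiently transfected cis-promoter reporter transcription units. Compounds are incubated 24 h, total RNA is reverse-transcribed and amplified, and labelled fragments are resolved by capillary electrophoresis. Curves use DMSO as baseline.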
Sequence of Bile acid receptor (Homo sapiens) (Q96RI1 whole entry, looked up, the tested form may be a part): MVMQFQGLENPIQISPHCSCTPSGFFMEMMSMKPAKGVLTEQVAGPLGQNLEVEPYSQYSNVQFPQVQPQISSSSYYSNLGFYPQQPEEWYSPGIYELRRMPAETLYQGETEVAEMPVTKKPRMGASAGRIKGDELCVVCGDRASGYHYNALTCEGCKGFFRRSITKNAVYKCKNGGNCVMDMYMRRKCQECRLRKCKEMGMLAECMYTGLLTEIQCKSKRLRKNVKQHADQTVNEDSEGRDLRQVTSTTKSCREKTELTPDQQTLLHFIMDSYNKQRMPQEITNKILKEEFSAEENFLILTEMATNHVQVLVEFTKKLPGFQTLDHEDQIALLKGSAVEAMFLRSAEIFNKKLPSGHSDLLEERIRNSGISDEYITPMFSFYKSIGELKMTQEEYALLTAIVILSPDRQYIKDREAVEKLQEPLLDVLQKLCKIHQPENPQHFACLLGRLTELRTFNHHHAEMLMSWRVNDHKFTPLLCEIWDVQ
Take `CCCCCc1ccc(O)cc1`: the call was inactive.

Take `NC(C(F)(F)F)C(F)(F)F`: the compound was called inactive.

For the compound `Oc1cc2ccccc2cc1O`, the compound was called inactive.

As for `FC(F)(F)N1C(F)(F)C(F)(F)OC(F)(F)C1(F)F`, the result was inactive.

As for `O=C(C=C(O)C(F)(F)F)C(F)(F)F`, the result was inactive.

On to `C=COC(=O)C(C)(C)CCCCCC`, for which the result was inactive.

With `O=C(c1cc(O)c(O)c(O)c1)c1ccc(O)c(O)c1O`, the call was inactive.

For `CCCCCCCCCCCC(=O)NCCCN(C)C`, the AC50 was 16.4 µM (active).

Take `FCOC(C(F)(F)F)C(F)(F)F`: the compound was classed as inactive.

Consider `CCCCCCc1ccc(N)cc1`, for which the compound was classed as inactive.

With `FC(F)(F)C(F)(F)C(F)(F)C(F)(F)I`, the compound was classed as inactive.

Consider `COc1ccc(C#N)cc1`, for which the result was inactive.

Turning to `C=CC(=O)OCCC(F)(F)C(F)(F)C(F)(F)C(F)(F)C(F)(F)C(F)(F)F`, the compound was classed as inactive.

Consider `O=C(F)C(F)(F)C(F)(F)C(F)(F)C(F)F`, for which the compound was classed as inactive.

With `Nc1ccn([C@@H]2O[C@H](CO)[C@@H](O)C2O)c(=O)n1` (some centres undefined), the compound was called inactive.

Regarding `NNC(=O)CCCCC(=O)NN`, the outcome was inactive.

Regarding `COC(O)c1ccccc1` (centres undefined), the outcome was inactive.

Consider `CCCCCCCCCCCC[N+](C)(C)CCCCCCCCCCCC`, for which the compound was called inactive.

With `Cc1ccccc1OCC(=O)O`, the result was inactive.

Turning to `O=C(Nc1cccc([N+](=O)[O-])c1)c1cc2ccccc2cc1O`, the compound was called inactive.

Turning to `Brc1ccc(Oc2ccc(Br)cc2Br)cc1`, the compound was classed as inactive.

For the compound `O=S(=O)(c1ccc(OCc2ccccc2)cc1)c1ccccc1O`, the AC50 is 56 µM (active).

With `O=C(F)C(F)(F)C(F)(F)C(F)(F)C(=O)F`, the call was inactive.

Take `CCCCC=O`: the call was inactive.

Regarding `CCOCCOCC`, the call was inactive.

In the case of `O=CC(F)(F)C(F)(F)C(F)(F)F`, the compound was called inactive.

On to `OCCN1CN(CCO)CN(CCO)C1`, for which the compound was called inactive.

`C=Cc1ccc(O)c(OC)c1`: the outcome was inactive.

For `Cc1ccc(C(=O)c2ccccc2)cc1`, the compound was classed as inactive.

For the compound `CC(C)(O)C(=O)c1ccccc1`, the call was inactive.

In the case of `CN(CCO)S(=O)(=O)C(F)(F)C(F)(F)C(F)(F)C(F)(F)C(F)(F)C(F)(F)C(F)(F)C(F)(F)F`, the compound was classed as inactive.
